PubChem BioAssay
The source made the active and inactive calls. Unless noted, the rule behind the calls is not given here.

How the values were obtained:
[1] = HepG2 liver cancer cell viability effects, profiling panel, resazurin fluorescence, 24 h, PK04 Diversity Set (AID 1172); conditions: higher = more signal
[2] = basal S. cerevisiae growth modulation, no modifier, primary screen, OD600, strain BY4716, 24 h, basal condition (AID 1173); conditions: OD600, 24 h, higher = more signal, called active from +8 up or from −8 down
[3] = MM1S myeloma cell viability, profiling panel, resazurin fluorescence, basal, 24 h, PK04 Diversity Set (AID 1174); conditions: higher = more signal, called active from +8 up or from −8 down;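 note: MM1S multiple myeloma cell line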
[4] = target: Dihydroorotate dehydrogenase (quinone), mitochondrial (Plasmodium falciparum (isolate 3D7)) (UniProt Q08210); assay: PfDHODH enzyme inhibitors, primary screen, biochemical, C-terminal His tag, absorbance 600 nm (AID 1175); conditions: DCIP absorbance 600 nm, higher = more signal, called active from +8 up or from −8 down;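 note: recombinant parasite enzyme with a five histidine tag at its C terminus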
Dihydroorotate dehydrogenase (quinone), mitochondrial (Plasmodium falciparum (isolate 3D7)), sequence (Q08210 whole entry, looked up): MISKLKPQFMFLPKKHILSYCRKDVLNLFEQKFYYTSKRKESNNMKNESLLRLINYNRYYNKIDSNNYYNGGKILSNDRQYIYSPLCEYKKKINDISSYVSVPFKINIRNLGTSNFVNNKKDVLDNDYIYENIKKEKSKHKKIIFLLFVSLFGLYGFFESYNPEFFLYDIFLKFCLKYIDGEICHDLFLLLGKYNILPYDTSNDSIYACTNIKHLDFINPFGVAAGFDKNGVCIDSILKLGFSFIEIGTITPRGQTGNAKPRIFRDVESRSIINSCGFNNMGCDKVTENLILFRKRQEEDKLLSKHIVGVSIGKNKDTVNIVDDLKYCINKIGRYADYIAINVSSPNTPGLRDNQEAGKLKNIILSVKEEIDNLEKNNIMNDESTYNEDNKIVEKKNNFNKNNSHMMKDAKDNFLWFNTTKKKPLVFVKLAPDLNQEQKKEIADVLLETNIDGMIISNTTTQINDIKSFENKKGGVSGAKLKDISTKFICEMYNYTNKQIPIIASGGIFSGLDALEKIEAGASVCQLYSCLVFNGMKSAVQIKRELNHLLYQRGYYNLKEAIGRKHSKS

[5] = P. aeruginosa biofilm formation inhibitors, primary screen, strain PAO1, LB-PBS medium, absorbance 600 nm (AID 1176); conditions: P. aeruginosa PAO1 growth/biofilm, A600, 12 h; higher = more signal
[6] = S. cerevisiae RM11-1a growth modifiers, primary screen, strain RM11-1a, OD600, basal, 24 h (AID 1177); conditions: OD600, 24 h, higher = more signal, called active from +8 up or from −8 down;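 note: cultures grown under basal conditions with no added stressor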
[7] = E. coli acrAB mutant growth effects, primary screen, E. coli filamentation inducers, strain DRC39, OD650, 24 h (AID 1178); conditions: higher = more signal, called active from +8 up or from −8 down;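 note: growth measured as culture turbidity by optical density at 650 nm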
[8] = E. coli acrAB mutant growth effects, primary screen, E. coli filamentation inducers, strain DRC39, OD650, 48 h (AID 1179);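 note: screen aims at cell division blockers that make cells filament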; conditions: E. coli DRC39 delta-acrAB growth, higher = more signal, called active from +8 up or from −8 down
[9] = RPMI8226 myeloma cell viability, profiling panel, resazurin fluorescence, basal, 24 h, PK04 Diversity Set (AID 1180); conditions: higher = more signal;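 note: RPMI8826 multiple myeloma cell line at 5000 cells per well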
[10] = target: E3 ubiquitin-protein ligase XIAP (Homo sapiens) (UniProt P98170); assay: XIAP binders, primary screen, biophysical, small-molecule microarray, fluorescence 635 nm (AID 1181); conditions: small-molecule microarray binding, higher = more signal;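 note: score merges 667 nm emission and signal to noise over triplicate slides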
E3 ubiquitin-protein ligase XIAP (Homo sapiens), sequence (P98170 whole entry, looked up): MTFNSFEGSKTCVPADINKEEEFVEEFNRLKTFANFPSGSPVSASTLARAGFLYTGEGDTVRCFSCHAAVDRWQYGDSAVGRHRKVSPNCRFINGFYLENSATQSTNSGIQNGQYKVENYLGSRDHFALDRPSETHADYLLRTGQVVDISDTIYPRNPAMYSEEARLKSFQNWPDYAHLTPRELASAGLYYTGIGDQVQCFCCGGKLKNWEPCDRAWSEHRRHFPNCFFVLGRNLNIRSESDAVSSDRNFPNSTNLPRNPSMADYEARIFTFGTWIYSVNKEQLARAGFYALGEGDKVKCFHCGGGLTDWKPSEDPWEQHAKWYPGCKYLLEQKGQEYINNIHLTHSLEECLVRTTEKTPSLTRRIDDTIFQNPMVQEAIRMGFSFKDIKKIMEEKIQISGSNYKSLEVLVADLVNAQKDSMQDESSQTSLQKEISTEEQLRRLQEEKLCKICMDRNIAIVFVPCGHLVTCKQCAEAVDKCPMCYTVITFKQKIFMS

[11] = test system: XIP peptide (Xip251-270) binding; assay: small-molecule binders of XIP peptide, primary screen, biochemical, small-molecule microarray, fluorescence 635/667 nm, 0.1 µg/mL protein (AID 1182); conditions: fluorescent protein binding, 635 nm, higher = more signal, called active from +8 up or from −8 down
[12] = test system: XIP peptide (Xip251-270); assay: small-molecule binders of XIP peptide, primary screen, biochemical, small-molecule microarray, fluorescence 635/667 nm, 0.5 µg/mL protein (AID 1183); conditions: small-molecule microarray binding, fluorescence 635 nm; higher = more signal
[13] = Plasmodium falciparum growth inhibition, primary screen, strain 3D7, DAPI fluorescence, 100 nL (AID 1184);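 note: parasites grown inside human red blood cells in medium with human serum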; conditions: P. falciparum 3D7 growth, 3 d, higher = more signal
[14] = target: Homeobox protein Hox-A13 (Mus musculus) (UniProt Q62424); assay: inhibitors of HoxA13-DNA binding, primary screen, biochemical, fluorescence polarization, labeled oligonucleotide (AID 1185); conditions: 15 min, higher = more signal, called active from +8 up or from −8 down
Homeobox protein Hox-A13 (Mus musculus), sequence (Q62424 whole entry, looked up): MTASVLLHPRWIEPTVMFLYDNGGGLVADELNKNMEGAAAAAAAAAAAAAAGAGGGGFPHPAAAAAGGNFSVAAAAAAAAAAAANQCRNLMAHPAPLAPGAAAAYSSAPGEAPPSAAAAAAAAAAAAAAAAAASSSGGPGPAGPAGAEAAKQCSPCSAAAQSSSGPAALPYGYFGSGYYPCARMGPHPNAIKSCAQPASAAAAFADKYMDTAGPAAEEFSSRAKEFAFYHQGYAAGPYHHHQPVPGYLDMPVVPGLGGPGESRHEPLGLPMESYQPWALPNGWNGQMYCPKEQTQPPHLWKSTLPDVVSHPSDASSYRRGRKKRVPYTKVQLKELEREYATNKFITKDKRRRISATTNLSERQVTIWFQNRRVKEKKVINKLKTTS

[15] = inhibitors of hydroxyurea-induced Chk1 phosphorylation, primary screen, imaging, HeLa, phospho-Chk1 antibody, percent positive cells (AID 1186); conditions: hydroxyurea-induced phospho-Chk1 immunofluorescence imaging, higher = more signal
[16] = inhibitors of hydroxyurea-induced Chk1 phosphorylation, primary screen, imaging, HeLa, phospho-Chk1 nuclear intensity (AID 1187); conditions: hydroxyurea-induced phospho-Chk1 immunofluorescence imaging, higher = more signal

## C=C(C)c1cc2c(c(CCCCCC)n1)[Si](C(C)C)(C(C)C)OC2
[1]
  z-score: -0.0592
[2]
  z-score: 1.37 (inactive)
[3]
  z-score: 0.272 (inactive)
[4]
  composite z-score: 4.59 (inactive)
[5]
  z-score: -0.735 (inactive)
[6]
  z-score: 1.06 (inactive)
[7]
  z-score: 0.251 (inactive)
[8]
  z-score: 0.246 (inactive)
[9]
  z-score: 0.16
[10]
  composite z-score: 0.0623
[11]
  composite z-score: -0.525 (inactive)
[12]
  composite z-score: -0.115
[13]
  z-score: -0.631
[14]
  z-score: -1.76 (inactive)
[15]
  z-score: 0.213 (inactive)
[16]
  z-score: 1.53 (inactive)

## CCCCCCc1nc(C2CC2)cc2c1[Si](C(C)C)(C(C)C)O[C@H]2c1ccccc1
[1]
  z-score: -0.868
[2]
  z-score: 0.391 (inactive)
[3]
  z-score: -0.749 (inactive)
[4]
  composite z-score: 0.423 (inactive)
[5]
  z-score: 0.0672 (inactive)
[6]
  z-score: -0.553 (inactive)
[7]
  z-score: -0.476 (inactive)
[8]
  z-score: -0.594 (inactive)
[9]
  z-score: -0.249
[10]
  composite z-score: -0.0872
[11]
  composite z-score: 0.263 (inactive)
[12]
  composite z-score: 0.421
[13]
  z-score: -0.358
[14]
  z-score: -1.54 (inactive)
[15]
  z-score: -0.507 (inactive)
[16]
  z-score: -0.465 (inactive)

## COC(=O)CCCCCCC(=O)Nc1ccc(NC(=O)CCCC[P+](c2ccccc2)(c2ccccc2)c2ccccc2)cc1
[1]
  z-score: 1.45
[2]
  z-score: -1.95 (inactive)
[3]
  z-score: 0.687 (inactive)
[4]
  composite z-score: -1.77 (inactive)
[5]
  z-score: -1.01 (inactive)
[6]
  z-score: 1.68 (inactive)
[7]
  z-score: -17.1 (active)
[8]
  z-score: -5.78 (inactive)
[9]
  z-score: 0.347
[10]
  composite z-score: -0.127
[11]
  composite z-score: -0.369 (inactive)
[12]
  composite z-score: 0.102
[13]
  z-score: -1.46
[14]
  z-score: -1.31 (inactive)
[15]
  z-score: -0.917 (inactive)
[16]
  z-score: -1.21 (inactive)

## CCOC(=O)C1=C[C@@H](c2ccccc2)N(S(=O)(=O)c2ccc(C)cc2)[C@H]1c1ccccc1Cl
[1]
  z-score: -0.695
[2]
  z-score: 2.1 (inactive)
[3]
  z-score: -0.898 (inactive)
[4]
  composite z-score: 0.268 (inactive)
[5]
  z-score: 0.244 (inactive)
[6]
  z-score: 2.01 (inactive)
[7]
  z-score: -0.581 (inactive)
[8]
  z-score: -0.591 (inactive)
[9]
  z-score: -1.88
[10]
  composite z-score: -0.136
[11]
  composite z-score: 0.566 (inactive)
[12]
  composite z-score: 0.307
[13]
  z-score: -2.02
[14]
  z-score: 0.552 (inactive)
[15]
  z-score: -0.339 (inactive)
[16]
  z-score: -0.865 (inactive)

## CC(C)(C)N1CC=CC23O[C@@H]4C=CCOC(=O)[C@@H]4[C@H]2C(=O)N(CCCCCCO)[C@@H]3C1=O (stereo not given in full)
[1]
  z-score: -0.303
[2]
  z-score: -0.093 (inactive)
[3]
  z-score: 0.448 (inactive)
[4]
  composite z-score: -0.817 (inactive)
[5]
  z-score: -0.608 (inactive)
[6]
  z-score: -0.957 (inactive)
[7]
  z-score: 0.226 (inactive)
[8]
  z-score: 0.254 (inactive)
[9]
  z-score: 0.29
[10]
  composite z-score: 0.0385
[11]
  composite z-score: -0.196 (inactive)
[12]
  composite z-score: 0.448
[13]
  z-score: -0.429
[14]
  z-score: -4.45 (inactive)
[15]
  z-score: -0.156 (inactive)
[16]
  z-score: -0.43 (inactive)

## COCCOC(=O)N1C(=O)[C@@]2(c3cc(C#Cc4ccc(OC)cc4)ccc31)[C@H](c1ccc(O)cc1)N1[C@H](c3ccccc3)[C@H](c3ccccc3)OC(=O)[C@H]1[C@@H]2C(=O)N1CCCCCCC1
[1]
  z-score: -0.113
[2]
  z-score: 0.603 (inactive)
[3]
  z-score: -0.431 (inactive)
[4]
  composite z-score: -0.15 (inactive)
[5]
  z-score: 0.213 (inactive)
[6]
  z-score: 0.266 (inactive)
[7]
  z-score: -0.551 (inactive)
[8]
  z-score: -0.341 (inactive)
[9]
  z-score: -0.332
[10]
  composite z-score: -0.158
[11]
  composite z-score: 0.711 (inactive)
[12]
  composite z-score: 0.436
[13]
  z-score: -1.55
[14]
  z-score: 1.36 (inactive)
[15]
  z-score: -0.0871 (inactive)
[16]
  z-score: -0.171 (inactive)

## CCCCCCc1nc(C2CC2)cc2c1[Si](C(C)C)(C(C)C)OC2
[1]
  z-score: -0.621
[2]
  z-score: 0.436 (inactive)
[3]
  z-score: 0.0766 (inactive)
[4]
  composite z-score: -2.54 (inactive)
[5]
  z-score: -0.227 (inactive)
[6]
  z-score: -0.431 (inactive)
[7]
  z-score: -0.423 (inactive)
[8]
  z-score: -0.606 (inactive)
[9]
  z-score: -0.584
[10]
  composite z-score: -0.206
[11]
  composite z-score: -0.18 (inactive)
[12]
  composite z-score: 0.259
[13]
  z-score: -1.47
[14]
  z-score: 0.321 (inactive)
[15]
  z-score: -0.186 (inactive)
[16]
  z-score: -0.0437 (inactive)

## C=C(/C(=C/C[C@@H](OC(C)=O)c1cccc(OCCO)c1)c1cc(C(=O)OC)ccc1OC)C(C)C
[1]
  z-score: 1.47
[2]
  z-score: -0.0321 (inactive)
[3]
  z-score: 0.172 (inactive)
[4]
  composite z-score: -1.4 (inactive)
[5]
  z-score: -0.153 (inactive)
[6]
  z-score: 0.258 (inactive)
[7]
  z-score: 0.233 (inactive)
[8]
  z-score: 0.547 (inactive)
[9]
  z-score: 0.883
[10]
  composite z-score: -0.0622
[11]
  composite z-score: -0.139 (inactive)
[12]
  composite z-score: 0.567
[13]
  z-score: -3.06
[14]
  z-score: -5.59 (inactive)
[15]
  z-score: -0.541 (inactive)
[16]
  z-score: -0.42 (inactive)

## O=C(N1CCCCC1)[C@@]1(CCS(=O)(=O)c2ccccc2)COC(c2ccc(OCCCO)cc2)=N1
[1]
  z-score: -0.27
[2]
  z-score: -0.22 (inactive)
[3]
  z-score: -1.52 (inactive)
[4]
  composite z-score: -0.0606 (inactive)
[5]
  z-score: 0.258 (inactive)
[6]
  z-score: -0.008 (inactive)
[7]
  z-score: 0.196 (inactive)
[8]
  z-score: 0.21 (inactive)
[9]
  z-score: -0.675
[10]
  composite z-score: 0.0942
[11]
  composite z-score: 1.16 (inactive)
[12]
  composite z-score: 0.809
[13]
  z-score: -2
[14]
  z-score: -5.2 (inactive)
[15]
  z-score: -0.0331 (inactive)
[16]
  z-score: -0.187 (inactive)

## Cc1ccc(S[C@]2(C(=O)O)CC(=O)N(Cc3ccccc3Cl)[C@@H]2c2ccc(CO)cc2I)cc1
[1]
  z-score: 0.457
[2]
  z-score: -3.19 (inactive)
[3]
  z-score: -3.07 (inactive)
[4]
  composite z-score: 0.297 (inactive)
[5]
  z-score: 1.15 (inactive)
[6]
  z-score: -0.78 (inactive)
[7]
  z-score: 0.0071 (inactive)
[8]
  z-score: -0.26 (inactive)
[9]
  z-score: -2.19
[10]
  composite z-score: -0.0388
[11]
  composite z-score: -0.62 (inactive)
[12]
  composite z-score: 0.261
[13]
  z-score: 0.204
[14]
  z-score: -2.54 (inactive)
[15]
  z-score: 0.0343 (inactive)
[16]
  z-score: 0.0261 (inactive)
